Of roughly 8,800 targets only a part is listed; those with a hit were picked by preference. About 0.5% of all pairs of compound and target were hits. A number with no mark means an inactive call.
Tests used:
Experiment in all cases: log2 fold change, soluble protein after heating vs DMSO (PISA); higher = thermal stabilisation; K562 lysate, 10 uM; active = over 0.2 and 3.5 SD of the protein, either way, in both replicates (recomputed)
erlotinib = compound: C#Cc1cccc(Nc2ncnc3cc(OCCOC)c(OCCOC)cc23)c1 [erlotinib]
Summary of the method: (§1)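 Log-two fold change in thermal stability relative to solvent controls is reported from duplicates. For each sample, crude K562 extract from dounce-homogenised pellets in PBS pH 7.4 with 1 mM MgCl2, at 1 mg/mL protein, was treated with 10 μM compound for 30 min. Aliquots heated for 3 min across 48°C-58°C were pooled, brought to 0.5% NP-40 at 4°C and cleared at 21,000xg for 90 min. The supernatant was quantified by TMTpro 16plex LC-MS/MS with channel sums equalised.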

[1] = compound: C/C(=N\NC(=O)C1=CC(=CC=C1)S(=O)(=O)N2CCOCC2)/C3=C(C=CC(=C3)Cl)O
Summary of the method: as §1

[2] = compound: C1=CC(=CC=C1C2=NC3=C(N2)C=C(C=C3)C(=O)N)OC4=CC=C(C=C4)Cl
Summary of the method: as §1

[3] = compound: C1=CC2=C(C=CC(=C2)/C=C\3/C(=O)NC(=NCC4=CC=CS4)S3)N=C1
Summary of the method: as §1

[4] = compound: C1=CC2=NC=CN=C2C=C1/C=C/3\C(=O)NC(=O)S3
Summary of the method: as §1

[5] = compound: C1=CC=C(C=C1)C2=NC(=C(N2)C3=CC=NC=C3)C4=CC(=C(C=C4)Cl)O
Summary of the method: as §1

[6] = compound: C1=CC=C2C(=C1)C3=NNC4=CC=CC(=C43)C2=O
Summary of the method: as §1

[7] = compound: C1CCN(C1)C(=O)NC2=CC=CC(=C2)NC3=NC=C(C(=N3)NCCC4=CN=CN4)Br
Summary of the method: as §1

[8] = compound: C1CN(CCC1(CC2=CC=C(C=C2)Cl)N)C3=NC=NC4=C3C=CN4
Summary of the method: as §1

IRAK-1-4 Inhibitor I = compound: C1COCCN1CCN2C3=CC=CC=C3N=C2NC(=O)C4=CC(=CC=C4)[N+](=O)[O-] [IRAK-1-4 Inhibitor I]
Summary of the method: as §1

ibrutinib = compound: C=CC(=O)N1CCC[C@@H](n2nc(-c3ccc(Oc4ccccc4)cc3)c3c(N)ncnc32)C1 [ibrutinib]
Summary of the method: as §1

[9] = compound: CC(=O)c1cnc2ccc(-c3cc(Cl)c(O)c(Cl)c3)nc2c1N[C@H]1CC[C@H](CN(C)C)CC1
Summary of the method: as §1

ralimetinib = compound: CC(C)(C)Cn1c(N)nc2ccc(-c3[nH]c(C(C)(C)C)nc3-c3ccc(F)cc3)nc21 [ralimetinib]
Summary of the method: as §1

[10] = compound: CC(C)(O)CC(=O)NCCn1ccc2ncnc(Nc3ccc(Oc4cccc(C(F)(F)F)c4)c(Cl)c3)c21
Summary of the method: as §1

[11] = compound: CC(C)C1=C2N=C(C=C(N2N=C1)NCC3=CC=CC=C3)NCCCCCCN
Summary of the method: as §1

[12] = compound: CC1=C(C(CC(=O)N1)C2=CC=C(C=C2)C(F)(F)F)C(=O)NC3=C(C=C4C(=C3)C=NN4)F
Summary of the method: as §1

[13] = compound: CC1=C(C2=C(C=C1)C(=O)C3=CC=CC=C3N2CCCN)C
Summary of the method: as §1

[14] = compound: CC1=C(C=C(C=C1)NC(=O)C2=CC(=CC=C2)C(C)(C)C#N)NC3=CC4=C(C=C3)N=CN(C4=O)C
Summary of the method: as §1

[15] = compound: CC1=C(C=C(C=C1)NC(=O)C2=CC(=CC=C2)N(C)C)NC(=O)C3=CC=C(C=C3)O
Summary of the method: as §1

[16] = compound: CC1=CC=C(C=C1)SC2=C3C=C(SC3=CN=C2)C(=O)N
Summary of the method: as §1

Sequence of UniProt Q00536 (Q00536 whole entry, looked up): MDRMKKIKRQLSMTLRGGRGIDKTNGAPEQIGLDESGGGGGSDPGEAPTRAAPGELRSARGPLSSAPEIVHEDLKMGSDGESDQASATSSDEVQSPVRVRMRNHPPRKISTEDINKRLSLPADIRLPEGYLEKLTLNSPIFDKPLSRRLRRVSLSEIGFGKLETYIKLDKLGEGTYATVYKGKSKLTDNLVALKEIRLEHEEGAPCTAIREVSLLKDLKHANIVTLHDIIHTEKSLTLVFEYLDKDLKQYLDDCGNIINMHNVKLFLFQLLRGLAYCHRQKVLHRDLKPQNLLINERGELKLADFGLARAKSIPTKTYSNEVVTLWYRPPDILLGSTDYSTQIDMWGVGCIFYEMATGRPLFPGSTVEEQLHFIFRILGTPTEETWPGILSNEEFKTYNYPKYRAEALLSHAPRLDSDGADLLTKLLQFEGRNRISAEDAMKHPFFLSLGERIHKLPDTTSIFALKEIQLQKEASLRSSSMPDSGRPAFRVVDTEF
Sequence of UniProt Q5VT25 (Q5VT25 whole entry, looked up): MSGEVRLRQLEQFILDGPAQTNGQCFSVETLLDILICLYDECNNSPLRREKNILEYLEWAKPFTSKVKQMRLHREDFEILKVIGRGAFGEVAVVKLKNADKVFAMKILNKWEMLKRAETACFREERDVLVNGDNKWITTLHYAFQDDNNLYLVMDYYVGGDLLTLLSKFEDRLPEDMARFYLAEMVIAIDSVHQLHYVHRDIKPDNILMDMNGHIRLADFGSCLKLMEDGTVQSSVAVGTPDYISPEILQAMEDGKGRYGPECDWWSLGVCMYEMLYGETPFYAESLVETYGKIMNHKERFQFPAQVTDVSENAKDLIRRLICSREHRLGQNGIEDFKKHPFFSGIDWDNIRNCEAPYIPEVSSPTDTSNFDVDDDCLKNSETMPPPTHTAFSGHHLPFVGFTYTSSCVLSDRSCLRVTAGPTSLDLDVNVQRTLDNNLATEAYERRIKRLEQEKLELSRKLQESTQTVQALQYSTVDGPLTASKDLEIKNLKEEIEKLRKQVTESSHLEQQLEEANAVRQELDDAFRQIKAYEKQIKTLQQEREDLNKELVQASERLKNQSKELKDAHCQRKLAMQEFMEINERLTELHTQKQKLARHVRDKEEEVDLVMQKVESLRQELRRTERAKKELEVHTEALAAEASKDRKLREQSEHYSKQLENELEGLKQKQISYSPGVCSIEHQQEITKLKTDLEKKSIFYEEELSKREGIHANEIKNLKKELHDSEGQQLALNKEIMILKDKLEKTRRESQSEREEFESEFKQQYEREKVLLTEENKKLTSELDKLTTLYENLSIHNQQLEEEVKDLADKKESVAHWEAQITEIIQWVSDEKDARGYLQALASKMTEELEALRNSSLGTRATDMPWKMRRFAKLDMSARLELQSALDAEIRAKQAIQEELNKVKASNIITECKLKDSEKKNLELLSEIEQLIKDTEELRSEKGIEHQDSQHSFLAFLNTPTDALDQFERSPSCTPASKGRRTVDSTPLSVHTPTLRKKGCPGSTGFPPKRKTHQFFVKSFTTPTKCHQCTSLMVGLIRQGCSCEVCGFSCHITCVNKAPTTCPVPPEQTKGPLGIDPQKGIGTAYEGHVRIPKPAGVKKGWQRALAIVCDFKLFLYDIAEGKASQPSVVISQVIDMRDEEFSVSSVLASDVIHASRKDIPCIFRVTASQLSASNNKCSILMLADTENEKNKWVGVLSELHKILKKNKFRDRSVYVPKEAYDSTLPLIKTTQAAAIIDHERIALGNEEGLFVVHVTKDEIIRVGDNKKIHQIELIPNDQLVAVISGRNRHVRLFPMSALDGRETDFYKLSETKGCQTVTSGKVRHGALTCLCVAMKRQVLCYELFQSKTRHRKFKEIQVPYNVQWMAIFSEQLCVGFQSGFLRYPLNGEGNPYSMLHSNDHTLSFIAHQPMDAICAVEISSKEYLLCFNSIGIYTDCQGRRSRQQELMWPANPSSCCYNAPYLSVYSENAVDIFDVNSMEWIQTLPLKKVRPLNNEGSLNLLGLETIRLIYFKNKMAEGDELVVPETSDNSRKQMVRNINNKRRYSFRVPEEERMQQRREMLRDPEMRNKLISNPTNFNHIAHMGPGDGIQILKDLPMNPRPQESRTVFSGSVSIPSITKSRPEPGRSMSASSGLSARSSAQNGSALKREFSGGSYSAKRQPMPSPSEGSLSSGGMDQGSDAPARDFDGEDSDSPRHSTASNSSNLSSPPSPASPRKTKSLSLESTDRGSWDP
Sequence of UniProt Q14012 (Q14012 whole entry, looked up): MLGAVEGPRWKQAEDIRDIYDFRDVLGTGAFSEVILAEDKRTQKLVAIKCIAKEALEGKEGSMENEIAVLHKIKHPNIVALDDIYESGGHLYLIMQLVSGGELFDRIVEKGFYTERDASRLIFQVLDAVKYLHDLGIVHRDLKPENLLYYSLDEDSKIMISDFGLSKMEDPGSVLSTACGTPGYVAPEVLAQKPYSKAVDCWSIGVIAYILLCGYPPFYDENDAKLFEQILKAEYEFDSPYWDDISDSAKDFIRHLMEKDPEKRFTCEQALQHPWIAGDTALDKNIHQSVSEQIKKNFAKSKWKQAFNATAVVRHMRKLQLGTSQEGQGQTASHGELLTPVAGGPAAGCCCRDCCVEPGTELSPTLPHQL
Sequence of UniProt O14965 (O14965 whole entry, looked up): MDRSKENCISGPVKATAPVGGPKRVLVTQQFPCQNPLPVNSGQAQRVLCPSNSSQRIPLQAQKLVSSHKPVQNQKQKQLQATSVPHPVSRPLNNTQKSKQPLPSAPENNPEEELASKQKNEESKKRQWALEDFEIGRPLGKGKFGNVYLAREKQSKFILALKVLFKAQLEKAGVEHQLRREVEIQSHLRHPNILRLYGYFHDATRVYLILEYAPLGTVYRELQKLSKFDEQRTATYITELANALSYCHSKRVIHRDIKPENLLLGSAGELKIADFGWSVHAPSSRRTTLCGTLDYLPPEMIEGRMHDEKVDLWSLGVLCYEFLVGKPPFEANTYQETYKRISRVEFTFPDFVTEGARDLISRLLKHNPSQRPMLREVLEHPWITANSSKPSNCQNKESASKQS
Sequence of UniProt Q12873 (Q12873 whole entry, looked up): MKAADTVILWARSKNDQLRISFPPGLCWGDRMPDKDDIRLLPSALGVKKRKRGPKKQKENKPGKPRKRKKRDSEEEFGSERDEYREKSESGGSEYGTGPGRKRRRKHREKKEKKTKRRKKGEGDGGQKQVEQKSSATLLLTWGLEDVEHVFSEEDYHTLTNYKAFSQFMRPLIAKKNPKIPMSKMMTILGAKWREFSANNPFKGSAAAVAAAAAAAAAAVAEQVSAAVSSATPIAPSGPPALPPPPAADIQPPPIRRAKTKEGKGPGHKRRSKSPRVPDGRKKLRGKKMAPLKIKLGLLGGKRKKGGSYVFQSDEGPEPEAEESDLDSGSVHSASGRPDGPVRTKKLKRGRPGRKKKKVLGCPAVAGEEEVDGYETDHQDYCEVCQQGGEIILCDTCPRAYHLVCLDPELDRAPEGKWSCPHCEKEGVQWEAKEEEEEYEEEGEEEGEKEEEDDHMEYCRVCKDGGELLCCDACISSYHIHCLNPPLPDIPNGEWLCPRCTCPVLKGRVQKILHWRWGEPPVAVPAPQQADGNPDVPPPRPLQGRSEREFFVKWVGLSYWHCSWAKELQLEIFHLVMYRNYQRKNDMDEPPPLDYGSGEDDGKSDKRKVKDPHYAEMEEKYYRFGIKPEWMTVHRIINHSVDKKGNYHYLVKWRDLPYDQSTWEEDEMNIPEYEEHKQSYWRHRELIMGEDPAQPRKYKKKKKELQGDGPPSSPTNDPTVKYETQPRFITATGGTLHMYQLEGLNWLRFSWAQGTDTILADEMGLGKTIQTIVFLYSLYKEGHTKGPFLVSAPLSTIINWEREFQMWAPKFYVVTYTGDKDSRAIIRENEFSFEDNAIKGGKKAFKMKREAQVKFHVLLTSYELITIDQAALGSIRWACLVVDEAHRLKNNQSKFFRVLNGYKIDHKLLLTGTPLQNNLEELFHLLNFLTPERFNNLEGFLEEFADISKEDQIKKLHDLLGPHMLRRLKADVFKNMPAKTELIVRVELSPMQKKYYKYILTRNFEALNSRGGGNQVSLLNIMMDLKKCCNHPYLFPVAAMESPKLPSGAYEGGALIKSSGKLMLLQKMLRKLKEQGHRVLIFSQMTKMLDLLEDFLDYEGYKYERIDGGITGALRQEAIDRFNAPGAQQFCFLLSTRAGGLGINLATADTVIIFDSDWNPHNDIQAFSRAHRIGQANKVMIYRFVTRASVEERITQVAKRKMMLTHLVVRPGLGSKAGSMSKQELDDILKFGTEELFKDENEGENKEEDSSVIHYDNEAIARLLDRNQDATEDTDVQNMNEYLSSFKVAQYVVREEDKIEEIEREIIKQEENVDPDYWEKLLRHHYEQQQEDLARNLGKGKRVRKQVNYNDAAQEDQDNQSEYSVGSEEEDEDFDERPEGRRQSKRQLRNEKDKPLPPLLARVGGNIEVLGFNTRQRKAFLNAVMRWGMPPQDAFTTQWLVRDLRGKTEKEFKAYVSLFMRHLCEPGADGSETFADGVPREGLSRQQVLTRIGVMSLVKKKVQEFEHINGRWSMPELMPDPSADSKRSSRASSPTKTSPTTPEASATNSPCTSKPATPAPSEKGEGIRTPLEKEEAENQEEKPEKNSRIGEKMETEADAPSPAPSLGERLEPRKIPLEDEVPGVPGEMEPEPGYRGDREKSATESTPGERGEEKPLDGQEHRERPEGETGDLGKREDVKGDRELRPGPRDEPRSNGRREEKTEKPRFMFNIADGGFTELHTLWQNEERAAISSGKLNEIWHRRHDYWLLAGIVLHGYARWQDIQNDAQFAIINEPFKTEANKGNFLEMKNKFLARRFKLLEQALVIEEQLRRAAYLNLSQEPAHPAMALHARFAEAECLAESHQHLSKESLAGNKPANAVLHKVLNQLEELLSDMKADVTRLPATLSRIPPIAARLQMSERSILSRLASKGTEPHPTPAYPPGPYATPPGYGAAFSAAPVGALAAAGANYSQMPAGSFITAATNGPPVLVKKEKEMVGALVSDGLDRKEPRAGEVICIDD

Target | log2 fold change (erlotinib) | log2 fold change [1] | log2 fold change [2] | log2 fold change [3] | log2 fold change [4] | log2 fold change [5] | log2 fold change [6] | log2 fold change [7] | log2 fold change [8] | log2 fold change (IRAK-1-4 Inhibitor I) | log2 fold change (ibrutinib) | log2 fold change [9] | log2 fold change (ralimetinib) | log2 fold change [10] | log2 fold change [11] | log2 fold change [12] | log2 fold change [13] | log2 fold change [14] | log2 fold change [15] | log2 fold change [16]
CDC42BPA isoform 6 (UniProt Q5VT25) | -0.007 | 0.077 | -0.086 | 0.011 | -0.012 | -0.029 | -0.09 | -0.032 | -0.006 | -0.038 | 0.016 | 0.039 | 0.012 | -0.013 | 0.03 | 0.005 | -0.004 | 0.018 | 0.034 | -0.003
CCNB1 (UniProt P14635) | -0.013 | 0.008 | 0.032 | -0.019 | 0.01 | 0.001 | -0.11 | -0.034 | 0.026 | 0.01 | -0.01 | 0.503 (active) | 0.009 | -0.045 | -0.012 | -0.005 | 0.003 | 0.044 | -0.002 | 0
CDK16 isoform 2 (UniProt Q00536) | -0.061 | 0.002 | 0.016 | 0 | -0.005 | -0.017 | 0.151 | 0.004 | -0.007 | 0.03 | 0.025 | 0.28 | 0.016 | 0.009 | -0.089 | -0.023 | -0.007 | -0.037 | -0.024 | -0.141
AURKA (UniProt O14965) | 0.111 | -0.028 | -0.033 | 0.008 | 0 | -0.039 | 0.359 | 0.483 | -0.004 | 0.129 | 0.348 | 0.144 | -0.042 | 0.037 | -0.051 | 0.034 | -0.039 | -0.042 | -0.005 | 0.007
CAMK1 (UniProt Q14012) | -0.014 | -0.145 | 0.008 | 0 | 0.037 | -0.011 | 0.135 | 0 | 0.016 | 0.107 | 0.017 | 0.009 | 0.004 | -0.144 | -0.017 | -0.034 | -0.003 | 0.016 | -0.027 | 0.008
CHD3 isoform 3 (UniProt Q12873) | 0.003 | -0.022 | -0.025 | -0.01 | 0.003 | 0.002 | -0.017 | -0.058 | 0.005 | -0.032 | -0.003 | 0.021 | -0.01 | -0.021 | -0.001 | 0.019 | -0.018 | 0 | -0.013 | 0.007
BNIP1 (UniProt Q12981) | -0.028 | 0.05 | -0.048 | -0.011 | -0.026 | 0.071 | -0.009 | 0.002 | 0.018 | -0.004 | 0.038 | 0.005 | 0.01 | -0.011 | 0.051 | 0.046 | 0.005 | 0.002 | 0.024 | 0.012
CARNMT1 (UniProt Q8N4J0) | 0 | 0.004 | 0.028 | -0.019 | 0.029 | -0.015 | -0.05 | -0.008 | -0.011 | 0.029 | -0.014 | -0.003 | -0.007 | -0.056 | -0.041 | 0.004 | -0.014 | 0.082 | -0.043 | -0.006

Source: the supplement of paper PMC10849652
